Source: the supplement of paper PMC10849652
About 7,900 targets were measured; listed, in parts, are those with a hit and a random draw of the rest. About 0.6% of all pairs of compound and target were hits.

How the values were obtained:
Assay in all cases: log2 fold change, soluble protein after heating vs DMSO (PISA); higher = thermal stabilisation; K562 cells, 10 uM, 30 min; active = over 0.2 and 3.5 SD of the protein, either way, in both replicates (recomputed)
saracatinib = compound: CN1CCN(CCOc2cc(OC3CCOCC3)c3c(Nc4c(Cl)ccc5c4OCO5)ncnc3c2)CC1 [saracatinib]
Method in brief: (§1)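 Soluble protein was quantified by TMTpro 16plex LC-MS/MS after channel sums were equalised. It was obtained as the supernatant after 21,000xg for 90 min from pooled aliquots of K562 cells (2×10^6 cells/mL, 10 μM compound, 30 min) heated for 3 min across 48°C-58°C and extracted in PBS with 0.5% NP-40 at 4°C. Thermal stability values are relative to control samples and come from duplicates. They are given as log2 fold changes.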

sotrastaurin = compound: CN1CCN(c2nc(C3=C(c4c[nH]c5ccccc45)C(=O)NC3=O)c3ccccc3n2)CC1 [sotrastaurin]
Method in brief: as §1

alvocidib = compound: CN1CC[C@H](c2c(O)cc(O)c3c(=O)cc(-c4ccccc4Cl)oc23)[C@H](O)C1 [alvocidib]
Method in brief: as §1

Tubastatin A = compound: CN1CCc2c(c3ccccc3n2Cc2ccc(C(=O)NO)cc2)C1 [Tubastatin A]
Method in brief: as §1

[1] = compound: CNC(=O)C1=CC=CC=C1NC2=NC(=NC=C2Cl)NC3=C(C=C(C=C3)N4CCOCC4)OC
Method in brief: as §1

defactinib = compound: CNC(=O)c1ccc(Nc2ncc(C(F)(F)F)c(NCc3nccnc3N(C)S(C)(=O)=O)n2)cc1 [defactinib]
Method in brief: as §1

rucaparib = compound: CNCc1ccc(-c2[nH]c3cc(F)cc4c3c2CCNC4=O)cc1 [rucaparib]
Method in brief: as §1

[2] = compound: CNc1nc(-c2ccc3c(N)n[nH]c3c2)cc(N2C[C@@H](C(=O)NC3CCCCC3)CC[C@H]2C)n1
Method in brief: as §1

encorafenib = compound: COC(=O)N[C@@H](C)CNc1nccc(-c2cn(C(C)C)nc2-c2cc(Cl)cc(NS(C)(=O)=O)c2F)n1 [encorafenib]
Method in brief: as §1

[3] = compound: COC(=O)[C@H](CCSC)NC(=O)C1=C(C=C(C=C1)NC[C@H](CS)N)C2=CC=CC=C2
Method in brief: as §1

Measured: log2 fold change

UBIAD1 (UniProt Q9Y5Z9)
active: rucaparib 0.473
inactive: saracatinib 0.003 | sotrastaurin 0.208 | alvocidib 0.021 | Tubastatin A -0.078 | [1] 0.054 | defactinib 0.002 | [2] -0.053 | encorafenib -0.035 | [3] -0.039

TNPO1 (UniProt Q92973)
inactive: saracatinib 0.034 | sotrastaurin -0.062 | alvocidib -0.141 | Tubastatin A -0.064 | [1] -0.013 | defactinib -0.123 | rucaparib -0.04 | [2] 0.009 | encorafenib 0.029 | [3] 0.006

TRIM28 (UniProt Q13263)
inactive: saracatinib 0.008 | sotrastaurin -0.064 | alvocidib -0.128 | Tubastatin A 0.048 | [1] 0.054 | defactinib -0.121 | rucaparib -0.075 | [2] -0.019 | encorafenib 0.047 | [3] -0.032

WASHC2C, A0A096LPC5
WASHC2C, A0A096LPC5, sequence (A0A096LPC5 whole entry, looked up): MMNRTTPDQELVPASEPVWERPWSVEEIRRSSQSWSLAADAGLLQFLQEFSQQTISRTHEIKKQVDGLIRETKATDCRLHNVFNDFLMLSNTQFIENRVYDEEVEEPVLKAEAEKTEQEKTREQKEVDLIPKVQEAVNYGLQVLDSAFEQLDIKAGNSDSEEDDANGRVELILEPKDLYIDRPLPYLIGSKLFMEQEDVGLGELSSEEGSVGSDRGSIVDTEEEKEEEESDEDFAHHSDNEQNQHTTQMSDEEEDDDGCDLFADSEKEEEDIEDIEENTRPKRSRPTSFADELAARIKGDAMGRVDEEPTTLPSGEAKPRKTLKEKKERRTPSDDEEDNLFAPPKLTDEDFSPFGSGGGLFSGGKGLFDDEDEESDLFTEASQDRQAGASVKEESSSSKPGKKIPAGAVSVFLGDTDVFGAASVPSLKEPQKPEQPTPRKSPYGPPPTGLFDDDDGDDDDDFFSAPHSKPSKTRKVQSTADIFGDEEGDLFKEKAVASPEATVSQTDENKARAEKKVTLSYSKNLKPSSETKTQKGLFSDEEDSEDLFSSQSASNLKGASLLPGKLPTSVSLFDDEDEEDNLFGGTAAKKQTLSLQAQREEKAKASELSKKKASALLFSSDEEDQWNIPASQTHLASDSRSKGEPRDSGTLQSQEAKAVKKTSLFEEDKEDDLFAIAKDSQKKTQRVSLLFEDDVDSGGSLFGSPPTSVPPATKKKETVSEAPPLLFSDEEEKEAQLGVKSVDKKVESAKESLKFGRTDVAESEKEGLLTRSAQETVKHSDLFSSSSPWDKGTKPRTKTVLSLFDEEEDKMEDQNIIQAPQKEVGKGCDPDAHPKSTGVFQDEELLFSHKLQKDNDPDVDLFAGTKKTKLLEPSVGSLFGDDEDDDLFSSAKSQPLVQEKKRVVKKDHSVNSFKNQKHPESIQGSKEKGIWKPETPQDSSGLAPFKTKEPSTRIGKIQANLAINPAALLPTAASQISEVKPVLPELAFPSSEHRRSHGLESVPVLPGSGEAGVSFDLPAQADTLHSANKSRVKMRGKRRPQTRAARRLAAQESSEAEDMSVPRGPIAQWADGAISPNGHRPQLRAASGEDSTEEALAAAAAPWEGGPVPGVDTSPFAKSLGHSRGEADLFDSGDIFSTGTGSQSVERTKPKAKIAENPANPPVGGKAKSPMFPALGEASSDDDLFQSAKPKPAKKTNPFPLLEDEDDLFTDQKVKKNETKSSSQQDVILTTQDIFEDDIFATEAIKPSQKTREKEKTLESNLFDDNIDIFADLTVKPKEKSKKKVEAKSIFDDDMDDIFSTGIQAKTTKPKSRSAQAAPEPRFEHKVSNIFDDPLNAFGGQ
inactive: saracatinib -0.116 | sotrastaurin -0.09 | alvocidib 0.071 | Tubastatin A -0.02 | [1] -0.019 | defactinib -0.121 | rucaparib 0.114 | [2] -0.02 | encorafenib 0.035 | [3] 0.052

TXNRD1 (UniProt Q16881)
inactive: saracatinib -0.012 | sotrastaurin 0.058 | alvocidib -0.05 | Tubastatin A -0.001 | [1] 0.022 | defactinib -0.015 | rucaparib -0.113 | [2] 0.032 | encorafenib -0.033 | [3] -0.001

TRMT61A (UniProt Q96FX7)
UniProt Q96FX7, sequence (Q96FX7 whole entry, looked up): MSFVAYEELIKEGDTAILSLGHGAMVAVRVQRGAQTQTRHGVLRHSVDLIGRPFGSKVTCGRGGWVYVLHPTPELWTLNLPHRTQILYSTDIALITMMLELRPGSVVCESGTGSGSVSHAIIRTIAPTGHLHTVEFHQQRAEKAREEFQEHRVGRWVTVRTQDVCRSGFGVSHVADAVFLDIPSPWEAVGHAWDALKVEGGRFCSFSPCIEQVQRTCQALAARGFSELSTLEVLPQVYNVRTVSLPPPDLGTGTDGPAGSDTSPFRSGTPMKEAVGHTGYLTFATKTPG
inactive: saracatinib -0.018 | sotrastaurin -0.002 | alvocidib 0.134 | Tubastatin A 0.08 | [1] -0.038 | defactinib 0.138 | rucaparib 0.286 | [2] 0.02 | encorafenib -0.03 | [3] 0.039

TNFRSF8 (UniProt P28908)
inactive: saracatinib 0.037 | sotrastaurin 0.092 | alvocidib -0.013 | Tubastatin A 0.031 | [1] -0.013 | defactinib -0.034 | rucaparib 0.012 | [2] 0.04 | encorafenib -0.046 | [3] -0.02

UHRF1BP1L (UniProt A0JNW5)
inactive: saracatinib -0.01 | sotrastaurin 0 | alvocidib -0.037 | Tubastatin A 0.031 | [1] -0.051 | defactinib -0.024 | rucaparib -0.052 | [2] 0.05 | encorafenib -0.02 | [3] -0.029

USP25 isoform 3 (UniProt Q9UHP3)
inactive: saracatinib 0.045 | sotrastaurin -0.003 | alvocidib -0.031 | Tubastatin A 0.061 | [1] 0.044 | defactinib -0.045 | rucaparib 0.019 | [2] -0.028 | encorafenib 0.01 | [3] -0.033

TMEM177 (UniProt Q53S58)
UniProt Q53S58, sequence (Q53S58 whole entry, looked up): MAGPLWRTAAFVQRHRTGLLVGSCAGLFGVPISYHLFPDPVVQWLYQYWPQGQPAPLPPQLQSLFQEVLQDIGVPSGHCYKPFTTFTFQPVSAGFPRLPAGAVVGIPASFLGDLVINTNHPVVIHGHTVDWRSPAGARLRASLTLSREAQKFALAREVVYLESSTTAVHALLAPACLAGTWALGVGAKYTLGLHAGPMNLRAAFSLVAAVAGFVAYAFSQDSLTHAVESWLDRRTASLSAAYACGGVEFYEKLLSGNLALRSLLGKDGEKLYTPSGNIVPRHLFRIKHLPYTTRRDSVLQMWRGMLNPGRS
inactive: saracatinib 0.078 | sotrastaurin 0.014 | alvocidib 0.031 | Tubastatin A 0.08 | [1] 0.005 | defactinib -0.046 | rucaparib 0.009 | [2] -0.003 | encorafenib -0.02 | [3] 0.024

VPS8 (UniProt Q8N3P4)
UniProt Q8N3P4, sequence (Q8N3P4 whole entry, looked up): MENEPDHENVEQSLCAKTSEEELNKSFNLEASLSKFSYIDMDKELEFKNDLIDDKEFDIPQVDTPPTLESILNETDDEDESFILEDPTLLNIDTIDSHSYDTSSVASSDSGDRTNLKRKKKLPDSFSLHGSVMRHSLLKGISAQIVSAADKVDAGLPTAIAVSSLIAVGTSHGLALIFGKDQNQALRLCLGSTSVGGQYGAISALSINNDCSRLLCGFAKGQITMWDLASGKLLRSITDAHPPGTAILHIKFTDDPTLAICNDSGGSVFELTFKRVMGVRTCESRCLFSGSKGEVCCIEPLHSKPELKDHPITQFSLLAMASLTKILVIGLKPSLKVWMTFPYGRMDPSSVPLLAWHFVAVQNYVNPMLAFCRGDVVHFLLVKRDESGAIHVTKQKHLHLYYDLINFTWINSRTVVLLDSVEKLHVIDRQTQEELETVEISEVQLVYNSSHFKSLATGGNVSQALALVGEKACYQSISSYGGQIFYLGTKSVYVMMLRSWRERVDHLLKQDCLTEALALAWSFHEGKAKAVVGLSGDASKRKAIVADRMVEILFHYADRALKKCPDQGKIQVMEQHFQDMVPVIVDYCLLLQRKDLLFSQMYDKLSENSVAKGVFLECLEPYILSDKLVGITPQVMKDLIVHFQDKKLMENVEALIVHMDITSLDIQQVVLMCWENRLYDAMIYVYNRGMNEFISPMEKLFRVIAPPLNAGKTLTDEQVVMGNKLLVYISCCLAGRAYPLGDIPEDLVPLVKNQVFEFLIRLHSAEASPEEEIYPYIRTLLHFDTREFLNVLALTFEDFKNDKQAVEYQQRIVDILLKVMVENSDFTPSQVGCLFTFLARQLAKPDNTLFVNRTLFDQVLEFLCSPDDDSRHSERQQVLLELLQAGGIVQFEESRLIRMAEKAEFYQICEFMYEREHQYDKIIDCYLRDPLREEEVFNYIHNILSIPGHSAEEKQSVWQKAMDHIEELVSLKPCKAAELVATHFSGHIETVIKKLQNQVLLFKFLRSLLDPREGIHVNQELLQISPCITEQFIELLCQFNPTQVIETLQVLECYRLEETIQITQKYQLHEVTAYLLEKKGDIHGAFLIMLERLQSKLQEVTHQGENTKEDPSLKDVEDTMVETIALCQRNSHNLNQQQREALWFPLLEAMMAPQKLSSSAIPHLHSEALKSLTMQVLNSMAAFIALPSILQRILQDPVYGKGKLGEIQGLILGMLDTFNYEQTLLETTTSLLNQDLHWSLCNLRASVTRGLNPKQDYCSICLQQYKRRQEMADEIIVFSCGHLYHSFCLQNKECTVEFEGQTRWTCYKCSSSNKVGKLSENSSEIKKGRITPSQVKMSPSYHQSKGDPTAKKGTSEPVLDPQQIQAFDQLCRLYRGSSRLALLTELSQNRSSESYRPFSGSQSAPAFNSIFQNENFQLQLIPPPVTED
inactive: saracatinib -0.009 | sotrastaurin -0.096 | alvocidib -0.038 | Tubastatin A 0.09 | [1] 0.002 | defactinib -0.171 | rucaparib 0.023 | [2] -0.015 | encorafenib 0.093 | [3] -0.078

UBE4A isoform 2 (UniProt Q14139)
inactive: saracatinib -0.024 | sotrastaurin -0.148 | alvocidib 0.145 | Tubastatin A -0.009 | [1] 0.006 | defactinib -0.017 | rucaparib 0.021 | [2] -0.079 | encorafenib 0.03 | [3] -0.078

VPS33A (UniProt Q96AX1)
inactive: saracatinib -0.036 | sotrastaurin -0.174 | alvocidib -0.071 | Tubastatin A 0.033 | [1] -0.043 | defactinib -0.06 | rucaparib 0.045 | [2] -0.013 | encorafenib -0.003 | [3] -0.025

TTI2 (UniProt Q6NXR4)
UniProt Q6NXR4, sequence (Q6NXR4 whole entry, looked up): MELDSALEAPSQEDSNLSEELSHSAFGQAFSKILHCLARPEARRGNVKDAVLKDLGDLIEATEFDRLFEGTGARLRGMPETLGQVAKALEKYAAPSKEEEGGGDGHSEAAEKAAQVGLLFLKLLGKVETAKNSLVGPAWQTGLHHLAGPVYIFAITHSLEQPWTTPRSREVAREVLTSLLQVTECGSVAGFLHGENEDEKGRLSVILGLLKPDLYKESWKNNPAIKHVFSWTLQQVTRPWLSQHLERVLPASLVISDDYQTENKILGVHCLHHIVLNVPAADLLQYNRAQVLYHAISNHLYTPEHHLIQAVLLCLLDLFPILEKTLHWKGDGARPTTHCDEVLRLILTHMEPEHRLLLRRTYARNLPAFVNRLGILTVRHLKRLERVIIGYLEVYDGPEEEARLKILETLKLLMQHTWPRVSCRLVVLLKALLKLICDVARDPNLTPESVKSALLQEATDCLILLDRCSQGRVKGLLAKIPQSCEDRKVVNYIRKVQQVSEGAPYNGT
inactive: saracatinib -0.028 | sotrastaurin -0.187 | alvocidib 0.027 | Tubastatin A -0.02 | [1] 0.051 | defactinib -0.073 | rucaparib 0.119 | [2] -0.036 | encorafenib 0.037 | [3] -0.038

TMEM263 (UniProt Q8WUH6)
inactive: saracatinib 0.027 | sotrastaurin -0.046 | alvocidib 0.025 | Tubastatin A -0.049 | [1] -0.161 | defactinib 0.007 | rucaparib -0.031 | [2] -0.057 | encorafenib 0.015 | [3] -0.015

U2AF1 isoform 2 (UniProt Q01081)
inactive: saracatinib -0.027 | sotrastaurin -0.062 | alvocidib -0.064 | Tubastatin A 0.042 | [1] -0.104 | defactinib -0.086 | rucaparib 0.045 | [2] -0.009 | encorafenib 0.041 | [3] -0.075

UFD1 isoform 1 (UniProt Q92890)
inactive: saracatinib 0.008 | sotrastaurin 0.005 | alvocidib -0.021 | Tubastatin A 0.027 | [1] -0.022 | defactinib -0.013 | rucaparib -0.02 | [2] -0.054 | encorafenib -0.004 | [3] 0

TMEM63B (UniProt Q5T3F8)
inactive: saracatinib -0.084 | sotrastaurin -0.055 | alvocidib 0.021 | Tubastatin A -0.015 | [1] 0.019 | defactinib 0.015 | rucaparib -0.004 | [2] -0.068 | encorafenib 0.023 | [3] 0

WDR37 isoform 2 (UniProt Q9Y2I8)
inactive: saracatinib -0.094 | sotrastaurin -0.01 | alvocidib 0.207 | Tubastatin A -0.019 | [1] -0.077 | defactinib 0 | rucaparib 0.064 | [2] -0.108 | encorafenib 0.084 | [3] -0.007

VTI1A (UniProt Q96AJ9)
UniProt Q96AJ9, sequence (Q96AJ9 whole entry, looked up): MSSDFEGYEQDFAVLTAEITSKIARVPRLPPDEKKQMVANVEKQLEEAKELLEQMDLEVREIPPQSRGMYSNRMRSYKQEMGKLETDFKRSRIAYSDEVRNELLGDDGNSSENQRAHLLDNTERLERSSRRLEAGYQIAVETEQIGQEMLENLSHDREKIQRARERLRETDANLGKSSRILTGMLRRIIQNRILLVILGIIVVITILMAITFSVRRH
inactive: saracatinib 0.101 | sotrastaurin 0.027 | alvocidib -0.002 | Tubastatin A -0.028 | [1] 0.095 | defactinib -0.03 | rucaparib -0.058 | [2] -0.042 | encorafenib -0.001 | [3] 0.07

WAPL isoform 3 (UniProt Q7Z5K2)
inactive: saracatinib 0.043 | sotrastaurin -0.144 | alvocidib -0.296 | Tubastatin A 0.063 | [1] -0.008 | defactinib -0.265 | rucaparib -0.066 | [2] -0.052 | encorafenib 0.212 | [3] -0.079

VTA1 (UniProt Q9NP79)
inactive: saracatinib 0.028 | sotrastaurin -0.022 | alvocidib -0.081 | Tubastatin A -0.046 | [1] 0.045 | defactinib -0.029 | rucaparib 0.011 | [2] -0.011 | encorafenib 0.023 | [3] -0.033

VPS53 isoform 4 (UniProt Q5VIR6)
inactive: saracatinib 0.029 | sotrastaurin -0.102 | alvocidib -0.146 | Tubastatin A 0.017 | [1] -0.009 | defactinib -0.056 | rucaparib 0.061 | [2] -0.028 | encorafenib 0.06 | [3] -0.001

WBP4 (UniProt O75554)
inactive: saracatinib 0.113 | sotrastaurin 0.012 | alvocidib -0.032 | Tubastatin A -0.02 | [1] -0.015 | defactinib 0.012 | rucaparib -0.031 | [2] -0.019 | encorafenib -0.046 | [3] 0.045

VTI1B (UniProt Q9UEU0)
inactive: saracatinib 0.041 | sotrastaurin 0.07 | alvocidib 0.055 | Tubastatin A -0.046 | [1] -0.008 | defactinib 0.005 | rucaparib 0.004 | [2] -0.091 | encorafenib 0 | [3] 0.046

VPS37A (UniProt Q8NEZ2)
inactive: saracatinib -0.043 | sotrastaurin -0.087 | alvocidib 0.015 | Tubastatin A 0.002 | [1] 0.07 | defactinib -0.164 | [2] 0.065 | [3] 0.138

TYW1 (UniProt Q9NV66)
UniProt Q9NV66, sequence (Q9NV66 whole entry, looked up): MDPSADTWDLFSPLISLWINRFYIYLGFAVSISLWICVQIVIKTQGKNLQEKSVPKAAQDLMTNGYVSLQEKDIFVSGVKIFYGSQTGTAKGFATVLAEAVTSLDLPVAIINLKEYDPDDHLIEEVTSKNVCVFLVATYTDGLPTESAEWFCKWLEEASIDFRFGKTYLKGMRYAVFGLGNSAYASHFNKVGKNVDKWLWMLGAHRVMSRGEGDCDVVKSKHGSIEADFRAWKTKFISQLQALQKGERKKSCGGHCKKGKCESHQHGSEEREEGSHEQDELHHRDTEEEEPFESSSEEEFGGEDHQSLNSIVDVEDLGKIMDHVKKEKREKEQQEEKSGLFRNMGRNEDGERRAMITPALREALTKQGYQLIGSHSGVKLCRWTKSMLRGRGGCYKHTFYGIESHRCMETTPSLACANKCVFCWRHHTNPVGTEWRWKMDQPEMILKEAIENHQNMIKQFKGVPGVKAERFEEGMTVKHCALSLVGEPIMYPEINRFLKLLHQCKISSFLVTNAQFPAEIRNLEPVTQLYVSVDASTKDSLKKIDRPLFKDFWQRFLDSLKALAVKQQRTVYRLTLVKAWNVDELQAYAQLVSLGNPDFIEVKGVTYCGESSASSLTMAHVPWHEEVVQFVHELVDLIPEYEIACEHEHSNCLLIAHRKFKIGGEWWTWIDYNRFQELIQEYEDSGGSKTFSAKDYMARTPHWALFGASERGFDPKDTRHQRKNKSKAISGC
inactive: saracatinib 0.089 | sotrastaurin -0.059 | alvocidib -0.064 | Tubastatin A -0.033 | [1] 0.031 | defactinib -0.055 | rucaparib 0.052 | [2] -0.061 | encorafenib 0.028 | [3] -0.059

VARS2, A0A0G2JL52
inactive: saracatinib 0.007 | sotrastaurin -0.019 | alvocidib -0.005 | Tubastatin A -0.026 | [1] -0.019 | defactinib -0.005 | rucaparib 0.02 | [2] 0.012 | encorafenib -0.004 | [3] -0.041

TSPAN13 (UniProt O95857)
UniProt O95857, sequence (O95857 whole entry, looked up): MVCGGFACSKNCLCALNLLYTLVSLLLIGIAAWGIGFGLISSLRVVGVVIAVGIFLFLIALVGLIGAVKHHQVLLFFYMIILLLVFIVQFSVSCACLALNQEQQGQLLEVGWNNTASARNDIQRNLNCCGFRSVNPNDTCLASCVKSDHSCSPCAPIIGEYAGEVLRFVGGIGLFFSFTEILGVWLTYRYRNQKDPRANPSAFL
inactive: saracatinib -0.055 | sotrastaurin 0.044 | alvocidib -0.305 | Tubastatin A -0.11 | [1] 0.054 | defactinib -0.104 | [2] -0.029 | [3] -0.291

VWA8 (UniProt A3KMH1)
inactive: saracatinib -0.012 | sotrastaurin -0.003 | alvocidib -0.046 | Tubastatin A 0.072 | [1] 0.006 | defactinib -0.017 | rucaparib 0.008 | [2] -0.013 | encorafenib 0.003 | [3] -0.049
